Ba/F3 V617F tox = reduced viability of JAK2V617F-dependent Ba/F3 cells, primary screen, JAK2V617F inhibitor project, cell-based, Ba/F3 EpoR-JAK2V617F, luminescence; ATP luminescence; inhibition, % at 5.6 µM; 1.1% of 220,000 active; AID 1446, 2008;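 active = inhibition above the campaign mean plus 3 SD over all tested compounds, cut at about 24% in these data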;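 note: cytokine-independent growth of Ba/F3 cells driven by EpoR plus mutant JAK2; 0% = DMSO-treated cells and 100% = JAK inhibitor I control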
KLF5 inh = KLF5 expression inhibitors, primary screen, DLD-1 cells, luminescence | inhibition, % at 5 µM | 0.23% of 290,000 active | DLD-1 KLF5 promoter-luciferase reporter;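 active = inhibition above a per-plate limit of that plate's mean compound inhibition plus 3 SD, cut at about 60% in these data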;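 note: 0% = DMSO wells and 100% = LY294002 at 200 µM; higher means less KLF5 promoter-driven luciferase light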
IEC-6 cytotox = cytotoxicity in IEC-6 intestinal epithelial cells, primary screen, cytotoxicity control for KLF5 inhibitor project, cell-based, luminescence; IEC-6 cytotoxicity, luminescence viability; inhibition, % at 5 µM; 0.78% of 290,000 active; AID 1825, 2009;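 note: 0% = plate median of test compound wells and 100% = cytotoxic reference compound wells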
BaF3 parental = parental Ba/F3 cell viability inhibition, counter-screen for JAK2V617F inhibitor project, murine pro-B, CellTiter-Glo luminescence; AID 1486, 2009; inhibition, % at 5.6 µM; CellTiter-Glo ATP luminescence; 1.1% of 220,000 active;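 active = inhibition above a per-campaign cutoff, the mean inhibition of all tested compounds plus 3 SD, cut at about 27% in these data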;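 note: 0% = DMSO wells and 100% = JAK Inhibitor I control wells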
APP 5UTR inh = inhibitors of APP translation via 5'UTR reporter, primary screen, APP 5'UTR luciferase, SH-SY5Y cells; AID 1285, 2008; 0.82% of 190,000 active; inhibition, % at 2 µM; SH-SY5Y APP 5'UTR-luciferase reporter, luminescence;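 active = inhibition above a set limit, derived from the sample mean plus 3 SD, cut at about 45% in these data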
IEC-6 cytotox cf = cytotoxic compounds in IEC-6 epithelial cells, confirmation, cytotoxicity control, cell-based, luminescence | shares compounds with IEC-6 cytotox | IEC-6 rat intestinal epithelial viability | inhibition, % at 5 µM | 63% of 1,900 active | AID 1907, 2009;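 note: 0% = vehicle and 100% = reference cytotoxic drug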
* marks the source's active call; other numbers are inactive results; . = no result shown. Compounds with a hit are over-represented: about 1.9% of the library has one in this group of screens. Cut-off read from the data, not from the text of the source, unless noted: active = inhibition above about 22%; inactive = the rest.

SMILES	Ba/F3 V617F tox	KLF5 inh	IEC-6 cytotox	BaF3 parental	APP 5UTR inh	IEC-6 cytotox cf
Cc1c(/C=N/NC(=O)c2ccc(Br)o2)cnn1C	-1	-65	-1	-1	.	.
O=C(O)CCn1c(-c2ccccc2)cc2ccccc21	-5	-13	-4	10	-17	.
CN(C)C(=O)COC(=O)c1ccccc1Nc1ccc(SC(F)F)cc1	4	-88	45*	10	-19	37*
O=[N+]([O-])c1ccc2[nH]nc(-c3ccccc3)c2c1	-2	-21	-2	8	-21	.
CCOc1cc(/C=C2\CN(CC)C/C(=C\c3ccc(O)c(OCC)c3)C2=O)ccc1O	.	19	74*	.	.	23*
COc1cccc(-n2c(-c3ccc4[nH]c(C)c(C)c4c3)n[nH]c2=S)c1	4	-25	48*	6	-2	46*
C=CCn1c(SCC(=O)c2cccs2)nc2sc(C)cc2c1=O	-4	-6	66*	-1	2	44*
NC(=S)N/N=C/c1ccc(C(F)(F)F)cc1	66*	19	39*	35*	-1	18
O=C(O)Cc1csc(-c2cccc(F)c2)n1	-1	10	-5	3	-9	.
COc1ccc(NS(=O)(=O)c2ccc3oc(SC(C)C(N)=O)nc3c2)cc1 (stereo unspecified)	.	-34	7	.	.	.
Cc1ccsc1/C=N/NC(=O)c1cc(-c2ccncc2)nc2ccccc12	71*	61	72*	75*	94*	58*
CCCc1cc(NCc2ccccn2)n2nc(C)c(-c3ccccc3)c2n1	9	-37	47*	3	.	13
CCn1c(SCC(=O)c2ccccc2)nc2ccccc2c1=O	3	-8	61*	7	2	37*
Cn1cc(CN2CCN(c3cnccn3)CC2)c(-c2cccc(Cl)c2)n1	1	-14	-2	-1	7	.
O=C(c1ccco1)c1coc2c1cc(O)c1ccccc12	-1	-1	25*	-1	-60	6
O=C(CN1C(=O)C2CCCCC2C1=O)Nc1nc(-c2ccccn2)cs1 (stereo unspecified)	5	25	41*	1	39	14
O=C(NCCCO)c1cc2ccccc2[nH]1	6	-2	-2	5	-11	.
Cc1cccc(N2CCN(C(=O)c3cc(S(=O)(=O)N4CCCC4)cn3C)CC2)c1C	.	43	52*	.	.	16
N=c1c2c(-c3ccccc3)c(-c3ccccc3)n(Cc3ccco3)c2ncn1Cc1ccccc1	0	-3	3	1	-3	.
S=C(/N=c1/sccn1Cc1ccccc1)NC1CC1	.	-6	-5	.	.	.
CC(=O)Nc1ccc(NC(=O)c2nc(S(=O)(=O)Cc3cccc(C)c3)ncc2Cl)cc1	.	34	36*	.	.	16
CC1=CC(C)(C)N(S(=O)(=O)c2ccc(C)cc2)c2cc(C)ccc21	82*	60	92*	85*	96*	61*
Cc1cc(NS(=O)(=O)c2ccc(NC(=S)NC(=O)c3ccccc3)cc2)no1	5	-36	63*	10	-25	23*
CCN1CCN(c2ncc3c(n2)CC(c2cc(OC)c(OC)c(OC)c2)CC3=O)CC1 (stereo unspecified)	81*	53	65*	82*	5	57*
Cc1ccc(NC(=O)c2nsc(Cl)c2Cl)cc1	2	-131	24*	-3	.	-4
SMILES	Ba/F3 V617F tox	KLF5 inh	IEC-6 cytotox	BaF3 parental	APP 5UTR inh	IEC-6 cytotox cf
CC12CCC(C(=O)NC3CCCCC3)([C@H](Br)C1=O)C2(C)C (stereo partly specified)	-5	-5	-12	-1	.	.
COc1ccc(C2=NOC(COc3ccc4c(C)cc(=O)oc4c3)C2)c(OC)c1 (stereo unspecified)	78*	49	60*	70*	73*	56*
COc1cc(/C=C/c2nc3ccccc3c(=O)[nH]2)cc(OC)c1OC	.	32	61*	.	.	71*
Cc1cc(=O)oc2cc(OCC(=O)c3ccccc3)ccc12	.	-17	15	.	.	.
COc1cccc(/C=C2\SC(=S)N(c3cccnc3)C2=O)c1OC	1	-23	12	-3	-17	.
Cc1csc2sc(-c3ccnc(SCC(=O)NCc4ccccc4)n3)c(C)c12	81*	52	74*	60*	.	65*
Cc1cc(C)n(-c2cc(Cl)cc(Cl)c2)c(=O)c1C#N	2	1	3	6	8	.
COc1cc(C(=O)ON=C2C=C(C)C(=O)C(C)=C2)cc(OC)c1OC	1	-16	8	1	15	.
CCOc1ccc(-c2nnc(-c3ccccc3)n2-c2ccccc2)cc1	0	0	-9	1	-15	.
O=C(NCCOc1ccccc1F)c1cc([N+](=O)[O-])ccc1N1CCOCC1	.	43	49*	.	.	41*
CCOC(=O)c1[nH]c(C)c(/C(O)=C2\C(=O)C(=O)N(CCN3CCOCC3)C2c2cccs2)c1C (stereo unspecified)	-1	-10	26*	0	23	6
Cc1cccc(C(=O)N[C@H](C(=O)Nc2nc3ccccc3[nH]2)C(C)C)c1	77*	17	74*	27*	62*	56*
Cc1cc(-c2ccc(S(=O)(=O)N(C)c3ccc(C)c(C)c3)s2)on1	.	32	53*	.	.	42*
COc1ccc(-n2ccc(=O)c(C(=O)O)n2)c(OC)c1	.	-2	1	.	.	.
COc1ccc(C(=O)CN2Cc3ccccc3C2=N)cc1	2	-163	6	0	.	.
CC(NC(=O)CSc1ncccn1)c1ccc(Cl)cc1Cl (stereo unspecified)	-3	-22	-7	9	-8	.
FC(F)(F)c1cccc(-c2nc3nc(Cl)c(Cl)nc3[nH]2)c1	4	-47	31*	3	.	39*
N#CC1=C2SCN(c3ccccc3)CN2C(=O)CC1c1c(Cl)cccc1Cl (stereo unspecified)	-2	-15	-6	3	8	.
COc1ccc(C/C(C)=N\NC(=O)c2cn(C)c3ccccc23)cc1OC	18	41	31*	10	.	-9
CC(C)(C)c1ccc(OCCNCc2ccccc2)cc1	.	-30	8	.	.	.
Cc1cc(C)c(NC(=S)N2CCC(N(C)CC3CCCO3)CC2)c(C)c1 (stereo unspecified)	-7	-3	27*	2	16	-7
C=CCn1c(O)c(N=NC(=S)Nc2ccccc2F)c2ccccc21	4	-4	8	6	19	.
COc1ccc(S(=O)(=O)N2CCCCC2)cc1NCC(=O)Nc1ccc(C)cc1	3	-10	32*	9	.	18
O=C(CC1(O)C(=O)N(C/C=C/c2ccccc2)c2ccccc21)c1ccccn1 (stereo unspecified)	92*	-8	89*	93*	57*	32*
